GLS inhibitor – glutaminase GLS (human) inhibition. O94925. GLS enzymatic activity, qHTS titration. AID 624170. 410,000 tested, 0.21% active. Potency, µM (highest dose often 45.5 µM), for the others: top-dose activity change, negative = inhibition, most hits filed as inhibitors; note: % is set by controls: 0 for no effect and ±100 for the full control effect
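Glutamate formation by hKGA was monitored fluorometrically using coupled glutamate oxidase, HRP and Amplex Red. Substrate was added as 1 mM L-glutamine solution; incubation was 30 min at RT after an initial read.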
12-LOX inh – inhibitors of human 12S-lipoxygenase ALOX12; purified 12hLO, xylenol orange hydroperoxide absorbance; Potency, µM (titrated, usually from 108 µM), for inactives: top-dose activity change, negative = inhibition, most hits filed as inhibitors; 580,000 tested, 1.1% active; AID 1671190; note: % is set by controls: 0 for no effect and ±100 for the full control effect
Target sequence (P18054 whole entry, looked up): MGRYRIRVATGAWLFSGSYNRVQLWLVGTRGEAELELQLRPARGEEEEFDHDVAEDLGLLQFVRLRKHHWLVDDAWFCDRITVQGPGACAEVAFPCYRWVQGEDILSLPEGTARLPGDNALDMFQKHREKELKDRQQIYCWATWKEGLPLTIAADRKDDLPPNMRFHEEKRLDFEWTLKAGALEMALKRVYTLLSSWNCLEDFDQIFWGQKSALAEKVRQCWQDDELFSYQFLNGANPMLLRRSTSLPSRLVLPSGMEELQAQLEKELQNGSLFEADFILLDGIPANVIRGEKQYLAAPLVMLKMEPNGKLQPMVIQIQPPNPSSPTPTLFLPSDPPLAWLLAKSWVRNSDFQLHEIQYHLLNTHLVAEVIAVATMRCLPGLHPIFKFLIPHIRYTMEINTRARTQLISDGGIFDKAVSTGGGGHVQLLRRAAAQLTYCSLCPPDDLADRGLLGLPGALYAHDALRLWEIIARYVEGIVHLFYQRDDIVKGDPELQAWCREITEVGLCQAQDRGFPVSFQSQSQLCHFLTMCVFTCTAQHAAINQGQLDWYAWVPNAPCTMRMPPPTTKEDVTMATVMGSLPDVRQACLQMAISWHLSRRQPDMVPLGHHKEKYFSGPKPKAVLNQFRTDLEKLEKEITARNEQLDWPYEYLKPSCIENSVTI
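Hydroperoxide product was detected by ferrous iron/xylenol orange as the 573 to 405 nm absorbance ratio. Arachidonic acid at 40 uM (final) was turned over for 30 min at room temperature by 150 nM human 12hLO, pH 7.0 Hepes buffer, after 15 min compound preincubation.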
GRP78 ERSR act – inducers of ER stress response in human glioma cells; 420,000 tested, 0.02% active; AID 602332; U87-MG GRP78 promoter luciferase reporter, 16 h; Potency, µM, for the others: at the top dose activation, hits mostly activators; note: series mostly up to about 76 µM; % of control where 0% means no effect; nearly all actives have a fitted effect of over 35% in size
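Stably transfected U87-MG glioma cells carrying a GRP78-based luciferase sensor; 16 h compound incubation. Luminescence end-point read 10 min after Bright-Glo addition at room temperature.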
GLP-1R agonist – GLP-1 receptor (human) agonism. P43220. HEK293 GLP-1R CRE-luciferase, luminescence, 4-6 h; cells express a hypersensitive GLP-1R form. Potency, µM (highest dose often 45.6 µM), for inactives: top-dose activation, usual class: activators. 380,000 tested, 0.007% active. AID 624172; note: % of control where 0% means no effect
GLP-1R inv ag – inverse agonists of human GLP-1 receptor; AID 624417; Potency, µM (titrated, usually from 38.3 µM), for inactives: at the top dose activity change, negative = inhibition, hits mostly inhibitors; 410,000 tested, 1.6% active; HEK293 GLP-1R CRE-luciferase, luminescence, 24 h; GLP-1R form is constitutively active; note: % is set by controls: 0 for no effect and ±100 for the full control effect; nearly all actives have a fitted effect of over 55% in size
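Cells are plated, allowed 12 hours at 37 deg C, then treated with compounds for 24 hr before luciferase detection reagent is added and luminescence is read after 12 min at room temperature. The HEK293 line carries constitutively active GLP-1R with a cAMP-responsive reporter.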
PTHR1 ag – PTHR1 (human) receptor agonism; Q03431; Potency, µM (doses to about 115 µM), for inactives: top-dose activation, hits mostly activators; HEK293 GP2 PTHR1 cells, GloSensor cAMP luminescence, 1 h; 410,000 tested, 0.075% active; note: nearly all actives have a fitted effect of over 55% in size
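HEK-293-derived GP2 cells expressing PTHR1 and a GloSensor cAMP reporter, 3,000/well, plated overnight, given luciferin plus IBMX (each 0.5 mM as added) for 1 h at 37 °C, then compound for 1 h at 37 °C. Luminescence was read after 15 min at room temperature.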
* hit, by the source's call; i = inactive; ? = inconclusive; · = no result shown; [ ] = remark or other dose. Only some compounds are listed: those with a hit (about 2.3% of all), similar ones and a draw of the others. Calls come from the whole dose curve; as a rule, active = well fitted curve in the direction sought with a large enough effect; inconclusive = small, poorly fitted or top-dose-only effect, or another doubt; inactive = no such curve, though single readings can be large; an effect the other way counts as inactive or inconclusive. Potency is the fitted concentration of half-maximal effect.

SMILES | GLS inhibitor | 12-LOX inh | GRP78 ERSR act | GLP-1R agonist | GLP-1R inv ag | PTHR1 ag
O=C1CCCN1CCCNC(=S)Nc1ccccc1 | -12.3% | 28.2µM* | -2.9% | -2.8% | 8.4% | i
Cc1ccc(S(=O)(=O)N2C(c3ccc(Cl)c(Cl)c3)CC=C(C(=O)O)C2c2ccc(Cl)cc2)cc1 (configuration not stated) | · | 430.9% | · | · | ? | i
CC(C)C(N)c1csc(Nc2cc(Oc3ccccc3)ncn2)n1 (configuration not stated) | 14.2% | 34.0% | -0.5% | -8.3% | ? | i
COc1ccc(-c2coc3cc(OCC(=O)Nc4nccs4)ccc3c2=O)cc1 | · | 12.7% | · | · | · | ·
CN=c1scc(-c2ccco2)n1/N=C/c1ccc(O)c(O)c1 | -9.3% | 39.8µM* | -1.5% | 5.5% | 237.2% | -25.8%
CCCCCC1(C)NC(=S)N(c2ccccc2)N1 (configuration not stated) | -1.7% | 0.794µM* | -3.0% | -1.0% | ? | i
COc1cc(OC)cc(OC(C)C(=O)Nc2cc(Cl)ccc2OC)c1 (configuration not stated) | · | -3.9% | · | · | · | ·
CCN(C(=O)c1cnc(N2CCN(c3ncccn3)CC2)c2ccccc12)c1cccc(Cl)c1 | -9.9% | ? | -12.8% | -4.1% | 10µM* | -37.1%
O=C(Cc1n[nH]c(=O)c2ccccc12)NC1CCCc2c1[nH]c1ccccc21 (configuration not stated) | · | 44.7µM* | · | · | · | ·
CSc1c(Cl)c(Cl)c(Cl)c(Cl)c1Cl | · | 3.8%[176 µM] | · | · | · | ·
N=C(N)c1cccs1 | · | -3.2% | · | · | · | ·
COc1ccc2c(/C=C/c3cc[n+](C)cc3)c[nH]c2c1 | -21.2% | ? | -4.7% | -2.5% | -16.4% | i
CC(=O)c1cccc(Nc2nc(-c3cccc(C)c3)nc3ccccc23)c1 | -0.8% | 6.31µM* | -4.7% | · | ? | -46.6%
CC(C)NC(=O)CN1CCN(C(=O)c2cc(-c3ccccn3)nc3ccccc23)CC1 | · | 0.4% | · | · | · | ·
CCCCCCc1ccc(C(=O)Oc2ccc(C#N)cc2)cc1 | · | -5.1% | · | · | · | ·
S=C(NCCCc1ccccc1)Nc1ccc(Cl)cc1 | 6.7% | 39.8µM* | -2.4% | -15.7% | ? | -30.7%
COc1cccc(-c2nccc3c(=O)cc(N4CCOCC4)oc23)c1 | · | 44.7µM* | · | · | · | ·
CC(C)N=c1scc(-c2cccs2)n1/N=C/c1ccc(O)c(O)c1O | -26.6% | 14.1µM* | 7.0% | 0.6% | 8.7% | i
CC(O)C(=O)Nc1ccc(C(F)(F)F)cc1 (configuration not stated) | · | -5.9% | · | · | · | ·
O=C(O)c1ccc(-n2cccc2/C=C2/NC(=O)N(c3ccccc3)C2=O)cc1 | 10µM* | ? | -5.5% | -0.4% | 12.7% | 14.8%
Cc1c(C)c(C)c(S(=O)(=O)Nc2cc(Cl)ccc2C(=O)N(C)C)c(C)c1C | · | 39.8µM* | · | · | · | ·
CCn1cc(C(=O)NCCCN2CC(C)CC(C)C2)c(=O)c2cc(S(=O)(=O)N(C)C3CCCCC3)ccc21 (configuration not stated) | 3.8% | -6.3% | -3.6% | 4.8% | -27.8% | -23.8%
CC(=O)c1cccc(NC(c2ccc(F)cc2)c2nnc(-c3ccccc3)o2)c1 (configuration not stated) | 9.1% | ? | -2.1% | -6.5% | ? | -27.5%
CCOC(=O)c1c(-c2ccc(OC)c(OC)c2)csc1NC(=O)CNC(C)(C)CC | · | 2.8% | · | · | · | ·
CCOc1ccc(N(Cc2nc3nc(C)cc(C)n3n2)S(=O)(=O)c2ccc(C)cc2)cc1 | · | -23.7% | · | · | · | ·
SMILES | GLS inhibitor | 12-LOX inh | GRP78 ERSR act | GLP-1R agonist | GLP-1R inv ag | PTHR1 ag
COc1cc(-c2cc(C(=O)Nc3ccc(O)cc3)c3ccccc3n2)cc(OC)c1OC | -1.4% | 44.7µM* | 0.8% | 16.6% | ? | -18.8%
COc1cccc(CNC(=S)Nc2ccc(Cl)cc2C)c1 | -18.2% | ? | -9.5% | 0.4% | ? | i
C=CCN(c1ccccc1)S(=O)(=O)c1cccc(C(=O)NC2CCN(Cc3ccccc3)CC2)c1 | 1.5% | -22.2% | -5.7% | -1.0% | 12.6µM* | -79.6%
CCCCn1c(=O)n(CC(=O)Nc2ccc(C)cc2)c(=O)c2c1ncn2Cc1ccco1 | · | -24.6% | · | · | · | ·
CC(C)c1ccc(/C=C/C(=O)NC(=S)Nc2ccc(CN3CCOCC3)cc2)cc1 | 1.7% | 39.8µM* | -3.5% | -1.0% | ? | -30.6%
CC(=O)c1ccc(OCC(=O)Nc2ccccc2N2CCCC2)cc1 | 10.0% | -9.8% | 5.1% | 16.4% | -13.1% | -3.6%
O=C(N/N=C/c1c[nH]c2ccccc12)c1csc2ccccc12 | · | 13.7% | · | · | · | ·
CCOC(=O)c1ccc(/C=C2/C=C(c3ccccc3)N(c3ccc(Cl)c(C(=O)O)c3)C2=O)cc1 | 30.2% | 44.7µM* | -13.5% | -1.2% | 10µM* | -49.1%
O=C(Nc1cc2c(cc1C(O)c1ccccc1)OCCO2)c1cccc(Br)c1 (configuration not stated) | · | -41.9% | · | · | · | ·
CCOc1ccccc1NC(=O)c1cc(S(=O)(=O)NC2CCCC2)ccc1F | -0.7% | -12.2% | -1.6% | · | 6.31µM* | -28.9%
COc1ccc(S(=O)(=O)N2CCc3ccccc32)cc1C(=O)NCc1ccco1 | 2.4% | -14.6% | -4.7% | 10.4% | -19.3% | -38.4%
O=C(NCC(Cl)c1ccc2ccccc2c1)c1c(F)cccc1F (configuration not stated) | 1.8% | 35.5µM* | 2.3% | -0.7% | -14.3% | i
CCOCCCNC(=O)/C=C/c1ccc(-c2ccc(F)cc2)s1 | · | 4.5% | · | · | · | ·
O=C(Cc1c[nH]c2ccccc12)OCC(=O)c1ccccc1 | 18.7% | 104.9% | 7.4% | 1.7% | 12.6µM* | i
O=C(O)C(c1c[nH]c2cc(Br)ccc12)N1CCN(Cc2ccc(Cl)cc2Cl)CC1 (configuration not stated) | · | 39.8µM* | · | · | · | ·
CC(=O)Nc1ccc(CNC2CCCc3ccccc32)cc1 (configuration not stated) | · | -30.2% | · | · | · | ·
CC(C)(C)c1ccc(C(=O)Nc2ccc(C(O)[C@H]3COCC(=O)N3Cc3ccccc3)cc2)cc1 (some centres not stated) | · | 22.9% | · | · | · | ·
CC(=O)Nc1ccc(NC(=O)COc2ccc3c(C)cc(=O)oc3c2)cc1 | · | -0.4% | · | · | · | ·
COc1cccc(CCC(=O)N2CCC3(CC2)NC(=O)N(c2ccccc2)N3)c1 | · | 2.51µM* | · | · | · | ·
COc1ccc(C2=NOC(C(=O)Nc3ccc(OC(F)(F)F)cc3)C2)cc1 (configuration not stated) | · | 7.7% | · | · | · | ·
CCCCOC(=O)c1ccc(NC(=O)Cc2coc3ccc(C(C)C)cc23)cc1 | -0.9% | -9.1% | -0.5% | · | 7.94µM* | -84.9%
